According to PubChem BioAssay (NCI):
This is part of a sample that, as a whole, favours compounds with a hit. Of some 79,000 tested, about 15% had one in any assay. Rule as the data show it: active = growth inhibition above about 70%; inactive = the rest.

Assays:
[1] = NCI Yeast Anticancer Drug Screen. Data for the rad50 strain (AID 155);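 also: 0% = growth of vehicle-only cultures of the same strain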; conditions: S. cerevisiae rad50 strain growth inhibition; at 50.0 µM; active compounds read high
Summary of the method: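 Inhibition values express reduced yeast growth in compound-treated cultures relative to vehicle-treated controls.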

[2] = NCI Yeast Anticancer Drug Screen. Data for the mec2-1 strain (AID 157); conditions: S. cerevisiae mec2-1 strain, at 50.0 µM, active compounds read high
Summary of the method: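 Using mec2-1 yeast: add compound, measure growth, express inhibition versus vehicle-treated cultures.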

[3] = NCI Yeast Anticancer Drug Screen. Data for the sgs1 mgt1 strain (AID 161);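 also: 0% = growth of cultures given vehicle only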; conditions: S. cerevisiae sgs1 mgt1 strain, at 50.0 µM, active compounds read high
Summary of the method: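 This yeast growth screen uses a strain with defined DNA-repair lesions; compound-treated growth is compared with vehicle-treated growth.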

[4] = NCI Yeast Anticancer Drug Screen. Data for the cln2 rad14 strain (AID 165);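 also: 0% = growth equal to vehicle treated cultures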; conditions: S. cerevisiae cln2 rad14 strain, at 50.0 µM, active compounds read high
Summary of the method: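 Yeast strain cln2 rad14, bearing defects in cell cycle control and DNA repair, serves as the test system; values reflect growth inhibition compared with vehicle.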

[5] = NCI Yeast Anticancer Drug Screen. Data for the bub3 strain (AID 167); conditions: S. cerevisiae bub3 mutant strain, at 50.0 µM, active compounds read high
Summary of the method: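 Steps: expose the mutant yeast strain to compound; grow alongside vehicle-treated cultures; measure growth; express inhibition against the vehicle cultures.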

[6] = NCI Yeast Anticancer Drug Screen. Data for the mlh1 rad18 strain (AID 175); conditions: S. cerevisiae mlh1 rad18 strain growth inhibition; at 50.0 µM; active compounds read high
Summary of the method: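 Steps: expose repair-defective yeast to compound; measure growth; express inhibition against vehicle-treated controls.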

Measured: growth inhibition

CCCCCCCCCCCCCCCC1CCCC2CCCCC12 (centres undefined)
inactive: [1] -9.05% | [2] 9.25% | [3] 9.5% | [4] -5.85% | [5] 12.6%

NC(=S)c1ccc[n+](Cc2c(Cl)cccc2Cl)c1
inactive: [1] 11.9% | [2] 3.6% | [3] -0.8% | [4] -13.3% | [5] -0.15%

N#C/C(=C\c1cc(Br)cc(Br)c1O)c1ccc([N+](=O)[O-])cc1
inactive: [1] -2.7% | [2] -10.9% | [3] -6.8% | [4] 17.1% | [5] 22.3% | [6] -2.6%

COc1ccc(CCNc2ncc([N+](=O)[O-])cc2N)cc1OC
inactive: [1] 5.15% | [2] -8.75% | [3] -10.8% | [4] -20.9% | [5] 6.25%

CC12C=CC(=O)C=C1CCC1C2C(O)CC2(C)/C(=C\CO)CCC12 (centres undefined)
inactive: [1] -4.05% | [2] -1.75% | [3] 6.55% | [4] -15.8% | [5] 60.2%

N#C/C(=C\c1ccccc1)c1cccc(Cl)c1
inactive: [1] -32.2% | [2] -5.8% | [3] -13.3% | [4] -97.1% | [5] 13.8%

c1ccc(C2NC(c3ccccc3)c3c(ccc4ccccc34)O2)cc1 (centres undefined)
inactive: [1] 20.1% | [2] -2.1% | [3] 13.1% | [4] -19.9% | [5] -5.15%

CC1(C)C=C(C(Cl)c2ccccc2)C(=O)c2ccccc21 (centres undefined)
inactive: [1] -1% | [2] 6.6% | [3] 0% | [4] -4.6% | [5] -3.7%

O=C1CN(/N=C/c2ccc(-c3cccc(C(F)(F)F)c3)o2)C(=O)N1
inactive: [1] 36.4% | [2] 18.4% | [3] 19.8% | [4] -19.3% | [5] 16.2%

Nc1ccc(S(=O)(=O)/N=C(\NS(=O)(=O)c2ccc(N)cc2)c2ccccc2)cc1
inactive: [1] 15.7% | [2] 0.65% | [3] 12.2% | [4] 16.2% | [5] 5.85%

CN(C)C(=O)c1ccccc1
inactive: [1] 29.6% | [2] 6.25% | [3] -0.35% | [4] 13.9% | [5] -9.25%

CSC(=S)n1nc(-c2cccs2)c(N=Nc2ccc([N+](=O)[O-])cc2)c1C(F)(F)F
inactive: [1] 19.1% | [2] -3.75% | [3] 19.9% | [4] 12.2% | [5] 3.8%

O=c1cc(-c2ccc3c(c2)OCO3)oc2ccccc12
inactive: [1] 20.4% | [2] 1.8% | [3] 6% | [4] -2.35% | [5] -5.25%

O=C1c2c(ccc3c2CCC3)CC12Cc1cc3c(cc1C2)CCC3
inactive: [1] -33.8% | [2] -32.5% | [3] -22.9% | [4] 10.9% | [5] -0.5%

CCCCC(O)c1ccc[n+]([O-])c1 (centres undefined)
inactive: [1] 4.3% | [2] -21% | [3] 0.6% | [4] 2.95% | [5] -3.4%

CCCCOc1ccc2c(c1)CC[C@@H]1[C@@H]2CC[C@]2(C)C(=O)N(CCCC)C(=O)C[C@@H]12
inactive: [1] 5% | [2] -3.25% | [3] 16.4% | [4] -17.1% | [5] 16.5% | [6] 4.2%

CCCCN(CCCC)C(=O)C(=O)C(C)C(=O)CC (centres undefined)
inactive: [1] -3.6% | [2] -2.75% | [3] 14.7% | [4] -1.05% | [5] 12.3% | [6] 25.7%

O=C(O)CCC(=O)c1ccc[nH]1
inactive: [1] 7.3% | [2] -23.2% | [3] -30.1% | [4] 19.2% | [5] 15.1% | [6] -19.1%

O=C(O)CC1SC2(C(=O)N(Cc3ccccc3)c3ccccc32)N(c2ccccc2)C1=O (centres undefined)
inactive: [1] 45.4% | [2] 29.8% | [3] 32.5% | [4] -8.55% | [5] 8.55% | [6] 53%

CCCOC(=O)c1cc(C(=CCC[C@H]2CC[C@@]3(C)[C@@H](CC[C@@H]4[C@@H]3CC[C@]3(C)[C@@H](C(C)CCCC(C)C)CC[C@@H]43)C2)c2cc(Cl)c(O)c(C(=O)OCCC)c2)cc(Cl)c1O (some centres undefined)
inactive: [1] 8.7% | [2] -9.05% | [3] -0.55% | [4] 5.65% | [5] -4.05% | [6] -45%

O=C1OCCc2c1[nH]c1ccccc21
inactive: [1] 12.9% | [2] 10.7% | [3] 5.65% | [4] 22.9% | [5] 13.5% | [6] 17.6%

C=CCc1ccc(OC(=O)Nc2ccccc2)c(OC)c1
inactive: [1] 55.9% | [2] 25.2% | [3] 31.4% | [4] 13.9% | [5] 33.5% | [6] 23.4%

COc1ccc(C(=O)CCN(C)C)cc1
inactive: [1] 15.6% | [2] -5.85% | [3] -7.65% | [4] -11.3% | [5] -7.5% | [6] -4.6%
